Bioassay records: PubChem, National Center for Advancing Translational Sciences (NCATS)
PLK1 PBD block: blocks phosphopeptide binding to human PLK1 polo-box domain. Plk1 PBD binding of FITC phosphopeptide, fluorescence polarization. 2.8% of 360,000 active. Potency, µM, most hits filed as inhibitors. P53350; further: series mostly up to about 57 µM; nearly all actives have a fitted effect of over 65% in size
ALDH1A1 block: ALDH1A1 (human) enzyme inhibition | P00352 | Purified ALDH1A1, NADH fluorescence, propionaldehyde substrate | Potency, µM (doses to about 75.3 µM), hits mostly inhibitors | 7.3% of 220,000 active | AID 1030; active means well fitted inhibition curve with a large enough effect, not every such curve was filed as active; inconclusive means small, poorly fitted or top-dose-only effect, or another doubt; inactive means no such curve, though single readings can be large or run the other way
Target sequence (P00352 whole entry, looked up): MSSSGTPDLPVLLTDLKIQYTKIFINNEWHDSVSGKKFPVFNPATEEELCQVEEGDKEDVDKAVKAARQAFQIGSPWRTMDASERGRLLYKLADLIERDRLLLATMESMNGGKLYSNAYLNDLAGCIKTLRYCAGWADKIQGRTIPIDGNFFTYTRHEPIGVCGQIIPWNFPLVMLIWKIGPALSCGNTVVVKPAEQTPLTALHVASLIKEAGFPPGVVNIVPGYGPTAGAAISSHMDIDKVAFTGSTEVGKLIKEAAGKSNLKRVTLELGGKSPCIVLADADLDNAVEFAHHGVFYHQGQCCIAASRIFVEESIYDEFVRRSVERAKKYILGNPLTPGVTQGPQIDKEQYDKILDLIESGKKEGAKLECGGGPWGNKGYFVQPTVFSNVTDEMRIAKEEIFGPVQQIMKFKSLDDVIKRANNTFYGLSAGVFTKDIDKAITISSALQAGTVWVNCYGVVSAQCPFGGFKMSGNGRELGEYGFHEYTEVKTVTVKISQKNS
Sfp inh: blocks B. subtilis Sfp PPTase activity; 3.5% of 310,000 active; Biochemical Sfp PPTase activity, qHTS; Potency, µM, hits mostly inhibitors; Q9F4F7;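 further: the enzyme is Sfp with the accession as filed and its product quenches rhodamine fluorescence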
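Compounds were incubated with enzyme (final 15 nM) for 15 min at room temperature before substrate addition started the reaction. Fluorescence at 525 nm excitation, 598 nm emission was recorded immediately and after 30 minutes.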
RORg inh: blocks mouse ROR gamma transcriptional activity. Potency, µM (series often up to 53.6 µM), usual class: inhibitors. 5.4% of 310,000 active. Drosophila S2 Gal4-RORgamma UAS-luciferase reporter, 20 h. P51450; further: nearly all actives have a fitted effect of over 60% in size
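Schneider cells (Drosophila), stable Gal4 DBD–ROR gamma + UAS-luc; 1 hr cmpd preincubation; Cu2+ induction 700 uM final; 20 hr ambient; luminescence.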
VP16 counter: counter-screen for ROR gamma inhibitors: Gal4-VP16 reporter. Drosophila S2 Gal4-VP16 UAS-luciferase, luminescence, 20 h. Potency, µM (doses to about 53.6 µM), most hits filed as inhibitors. 3.5% of 310,000 active. AID 2546;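 further: Gal4-VP16 expression switched on by copper sulfate through the metallothionein promoter; nearly all actives have a fitted effect of over 50% in size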
Sfp inh conf: confirmation of Bacillus subtilis Sfp PPTase inhibitors; shares compounds with Sfp inh; Sfp PPTase enzymatic assay, qHTS titration; Potency, µM (top dose mostly 114 µM), most hits filed as inhibitors; 79% of 380 active
Target sequence (Q9F4F7 whole entry, looked up): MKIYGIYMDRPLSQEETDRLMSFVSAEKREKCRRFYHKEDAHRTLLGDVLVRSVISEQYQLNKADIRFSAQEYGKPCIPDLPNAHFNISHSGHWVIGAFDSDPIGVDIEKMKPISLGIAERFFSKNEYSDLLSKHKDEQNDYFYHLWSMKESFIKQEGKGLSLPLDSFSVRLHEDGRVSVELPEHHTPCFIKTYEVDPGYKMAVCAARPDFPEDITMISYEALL
Sfp gel assay: Inhibits Bacillus subtilis Sfp phosphopantetheinyl transferase. shares compounds with Sfp inh. purified Sfp, gel-based phosphopantetheinylation read-out. Potency, µM, actives largely listed as inhibitors. 20% of 210 active. AID 2707;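 active means potency below 100 µM; inconclusive means dose-dependent response but potency above 100 µM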;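 further: potency is an IC50 for inhibitors of Sfp transfer activity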
Hits are given with their value; – = inactive; ? = inconclusive; · = not tested or not shown; ! = repeats disagree; [ ] = remark or other dose. In the library only some 12% were active in any assay of this set; here they are far more common. Unless noted, the call rests on the fitted dose curve; in most records, active means well fitted curve in the direction sought with a large enough effect; inconclusive means small, poorly fitted or top-dose-only effect, or another doubt; inactive means no such curve, though single readings can be large; an effect the other way counts as inactive or inconclusive.

SMILES | PLK1 PBD block | ALDH1A1 block | Sfp inh | RORg inh | VP16 counter | Sfp inh conf | Sfp gel assay
CCN1CCN(C(=S)c2ccc(OC)cc2)CC1 | 9.47µM | – | 11.2µM | – | – | 14.8µM | –
O=C(NCc1cccnc1)c1ccc2sc([C@H]3C[C@H](O)[C@@H](CO)O3)nc2c1 | – | · | · | · | · | · | ·
COc1ccc(C(=O)c2coc(-c3ccccc3C(=O)O)c2C(=O)O)cc1 | – | – | – | – | – | · | ·
CC(C)Sc1nc2c(c(=O)[nH]c(=O)n2C)n1Cc1ccccc1 | – | · | – | ? | – | · | ·
COCCn1c(=O)c(-c2cccs2)nc2cnc(Nc3ccccc3)nc21 | · | – | – | – | – | · | ·
Cc1c(O)c(CN2CCCC2)cc2c1oc(=O)c1ccccc12 | – | ? | – | – | – | · | ·
CCNC(=O)COC(=O)/C=C/c1cccc([N+](=O)[O-])c1 | – | – | – | – | – | · | ·
COc1cccc(-c2nn(C)c3sc(C(=O)NCc4ccc(C)o4)cc23)c1 | ? | ? | 3.55µM | – | 20µM | 23.5µM | ·
O=[N+]([O-])c1ccc(SNc2ccccc2)c([N+](=O)[O-])c1 | – | · | · | · | · | · | ·
COc1ccc(OC)c(NC(=O)Cn2c(CCC(=O)O)ccc2-c2cccs2)c1 | – | ? | – | – | – | · | ·
Cc1ccc(-c2nn[nH]n2)o1 | – | – | 25.1µM | – | – | 11.8µM | –
C[C@@H]1CN([C@@H](C)CO)C(=O)CCCn2nncc2CO[C@H]1CN(C)Cc1ccc(Cl)c(Cl)c1 | – | · | · | · | · | · | ·
N[C@@H](C(=O)N[C@@H]1C(=O)N2C(C(=O)O)=C(Cl)CS[C@H]12)c1ccccc1 | 26.7µM | ? | 50.1µM | – | – | 74.4µM | 55.6µM
O=C(NCCCN1CCOCC1)c1sc2cc([N+](=O)[O-])ccc2c1Cl | 1.06µM | 7.94µM | 0.891µM | – | ? | 2.35µM | ·
O=C(NNc1cccc(Cl)n1)Nc1ccc(Cl)cc1 | – | ? | – | – | – | · | ·
CN1CCCC[C@@H]1CCN1c2ccccc2Sc2ccc(S(C)=O)cc21 (stereo not given in full) | · | – | 20µM! | –[10 µM] | ? | 41.8µM | 18.5µM
CN1CCN(C(=S)C(=O)Nc2ccc(Br)cc2)CC1 | 2.38µM | 7.94µM | 1.26µM | – | – | 6.63µM | ·
COc1ccccc1NC(=O)CSc1nnc(-c2ccccn2)n1Cc1ccco1 | – | – | 4.47µM | ? | ? | 59.1µM | –
O=C(Nc1nc2c(s1)CN(Cc1ccccc1)CC2)C1CCC1 | – | ? | – | – | – | · | ·
Cc1cc(Cl)ccc1OCC(=O)N1C(C)CCCC1C (stereo not given) | – | – | ? | – | ? | · | ·
C[C@@H]1CN([C@H](C)CO)C(=O)CCCn2cc(nn2)CO[C@H]1CN(C)S(=O)(=O)c1cccc(C#N)c1 | – | · | · | · | · | · | ·
Cc1ccc(-n2c(Cc3cccn3C)nnc2SCC(=O)NCc2ccco2)cc1 | – | – | 6.31µM | – | – | ? | –
CN(C)c1ccc(CC(=O)N2CCCCC2c2cc(C(=O)Nc3ccccc3)no2)cc1 (stereo not given) | – | · | · | · | · | · | ·
CCN(CC)c1ccc(NC(=O)c2ccccc2)cc1S(=O)(=O)Nc1ccccc1OC | 1.89µM | 1µM | 3.16µM | – | – | 6.63µM | ·
S=C(Nc1cccc(Cl)c1)Nc1cccc2cnccc12 | 26.7µM | 3.16µM | 1.41µM | – | – | 13.2µM | ?
SMILES | PLK1 PBD block | ALDH1A1 block | Sfp inh | RORg inh | VP16 counter | Sfp inh conf | Sfp gel assay
CCOC(=O)c1c(NS(=O)(=O)c2cccc(OC)c2)sc2c1CCC2 | ? | 10µM | 2.82µM | – | ? | 26.4µM | ·
Cc1ccccc1CN1CCN(c2nc3ccccc3s2)CC1 | – | · | – | – | – | · | ·
COC(=O)c1c(NC(=O)c2ccc(C)o2)sc2c1CCCCC2 | – | ? | 14.1µM | – | – | 37.3µM | –
CCOC(=O)c1c(N2C(=O)CC(Sc3ccccc3C(=O)O)C2=O)sc2c1CCCC2 (stereo not given) | – | 4.47µM | 3.55µM | – | – | 41.8µM | ·
Cc1sc2c(c1C)C(=O)NC(c1ccccc1F)N2 (stereo not given) | 2.12µM | · | 7.94µM | – | – | 7.44µM | –
O[C@@H]1CCN2Cc3ccccc3N=C12 | · | · | 2.82µM | – | – | 2.1µM | 0.69µM
N#Cc1cccc(C2CC(OCCF)=CC(=O)O2)c1 (stereo not given) | – | · | · | · | · | · | ·
O=C(NCc1ccco1)c1ccc2c(c1)N(Cc1ccccc1)C(=O)CS2 | – | – | – | – | – | · | ·
CC=CC1=C(C(=O)O)N2C(=O)[C@H](NC(=O)[C@H](N)c3ccc(O)cc3)[C@@H]2SC1 | · | ? | 39.8µM | – | – | 37.3µM | 18.5µM
c1ccc(-c2cc(N3CCCCC3)nc(-c3ccccc3)n2)cc1 | – | – | – | – | – | · | ·
O=C(O)c1ccc(-n2c(=O)c3ccccc3c3ccccc3c2=O)cc1 | ? | – | 7.94µM | – | – | 74.4µM | ?
O=C(Nc1ccccn1)c1sc2cc([N+](=O)[O-])ccc2c1Cl | 2.67µM | · | 6.31µM | – | ? | 3.73µM | ·
CC1=C(C(N)=O)N2C(=O)[C@@H](NC(=O)Cc3ccccc3)C2SC1 (stereo not given in full) | · | ? | 25.1µM | – | – | 4.49µM | 0.92µM
O=C(CSc1nc2ccc(S(=O)(=O)N3CCOCC3)cc2[nH]1)N1CCOCC1 | 2.24µM | 3.55µM | 6.31µM | – | – | 3.73µM | ·
CCOC(=O)c1c(C)[nH]c(C(=O)N(C)CC(=O)Nc2ccc(OCC)c(OCC)c2)c1C | – | · | · | · | · | · | ·
Nc1c(C(=O)Nc2ccccc2)sc2nc(-c3cccnc3)ccc12 | · | · | 7.94µM | – | – | 29.6µM | ?
CC(C)CCNC(=O)CCCc1ccccc1 | – | – | – | – | –[10 µM] | · | ·
O=C(CC1CCCC1)N1CCN(S(=O)(=O)c2c(F)cccc2F)CC1 | – | · | · | · | · | · | ·
Cc1ccc(NC(=O)COC(=O)c2ccc(Cl)nc2)cc1S(=O)(=O)N1CCCCC1 | – | · | · | · | · | · | ·
O=C(CSc1nnc(SCC(=O)c2ccco2)s1)c1ccco1 | 16.8µM | ? | 14.1µM | – | – | 46.9µM | ?
O=C(O)c1cccc(C[C@H](Br)C(=O)O)c1 | · | –[13.5 µM] | · | · | · | · | ·
CC(C)(C)NS(=O)(=O)c1ccc(Oc2ncc(C(F)(F)F)cc2Cl)cc1 | – | – | 25.1µM | – | – | 52.7µM | –
NNc1nncc2ccccc12 | · | – | 5.01µM! | 7.08µM! | ? | ? | 74.5µM
COc1ccccc1CC(Cc1nc2ccccc2[nH]1)c1nc2ccccc2[nH]1 (stereo not given) | – | – | 5.01µM | ? | ? | 16.7µM | ·
CCCCn1nnnc1C(c1cc2ccccc2o1)N1CCN(CC(=O)NC(C)C)CC1 (stereo not given) | – | · | · | · | · | · | ·
Cc1c(C(=O)OCC2CCCO2)[nH]c2c1C(=O)CC(c1ccco1)C2 (stereo not given) | ? | 7.08µM | 15.8µM | ? | – | 37.3µM | –
c1cncc(-c2nc(-c3ccco3)cs2)c1 | – | 1.26µM | 7.94µM | – | – | 14.8µM | ·
CCOC(=O)C(=O)Nc1cc(C)nn1-c1nc2ccccc2[nH]1 | – | – | – | – | – | · | ·
